Each structure is given as a SMILES string. Activity calls are given as the source filed them. Rule for the calls: active = hit-call score of the fitted dose curve at least 0.9, where 1 is the maximum; inactive = score below 0.9.

Hypoxia-inducible factor 1-alpha (Homo sapiens), sequence (Q16665 whole entry, looked up): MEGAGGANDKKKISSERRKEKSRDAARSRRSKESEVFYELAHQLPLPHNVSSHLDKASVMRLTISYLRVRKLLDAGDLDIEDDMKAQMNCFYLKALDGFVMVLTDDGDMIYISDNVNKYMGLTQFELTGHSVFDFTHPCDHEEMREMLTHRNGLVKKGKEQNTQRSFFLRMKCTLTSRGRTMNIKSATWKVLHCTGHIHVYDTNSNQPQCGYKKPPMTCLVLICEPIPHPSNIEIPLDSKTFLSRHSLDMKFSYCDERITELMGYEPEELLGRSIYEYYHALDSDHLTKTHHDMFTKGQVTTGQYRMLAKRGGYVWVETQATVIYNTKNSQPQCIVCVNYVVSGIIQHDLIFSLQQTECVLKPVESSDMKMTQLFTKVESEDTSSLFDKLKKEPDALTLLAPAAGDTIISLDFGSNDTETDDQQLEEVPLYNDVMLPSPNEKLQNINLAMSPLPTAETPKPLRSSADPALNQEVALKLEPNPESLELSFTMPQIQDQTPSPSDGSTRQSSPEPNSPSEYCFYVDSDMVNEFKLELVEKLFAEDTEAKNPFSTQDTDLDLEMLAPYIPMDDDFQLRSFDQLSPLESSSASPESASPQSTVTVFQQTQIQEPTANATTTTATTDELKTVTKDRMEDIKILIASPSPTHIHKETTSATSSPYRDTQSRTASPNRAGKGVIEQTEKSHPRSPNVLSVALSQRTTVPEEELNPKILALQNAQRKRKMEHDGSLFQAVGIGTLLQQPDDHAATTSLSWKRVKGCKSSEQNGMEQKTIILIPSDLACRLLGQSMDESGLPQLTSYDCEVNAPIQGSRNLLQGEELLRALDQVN

The target in the experiment is Hypoxia-inducible factor 1-alpha (Homo sapiens) (UniProt Q16665). Kind of experiment: ATG_HIF1a_CIS: Attagene CIS-FACTORIAL HepG2 Assay for human Hypoxia Inducible Factor 1 (HIF1A) (AID 2282951). Conditions: HepG2 Attagene cis-factorial HIF1a reporter transcription; actives raise or lower the signal. On the procedure:
ATG_CIS is a cell-based, multiplexed-readout assay that uses HepG2, a human liver cell line, with measurements taken at 24 hours after chemical dosing in a 24-well plate.ATG_HIF1a_CIS is one of 52 assay component(s) measured or calculated from the ATG_CIS assay. It is designed to make measurements of mRNA induction, a form of inducible reporter, as detected with fluorescence intensity signals by Reverse transcription polymerase chain reaction (RT-PCR) and Capillary electrophoresis technology.Data from the assay component ATG_HIF1a_CIS was analyzed into 1 assay endpoint. This assay endpoint, ATG_HIF1a_CIS, was analyzed with bidirectional fitting relative to DMSO as the negative control and baseline of activity. Using a type of inducible reporter, measures of mRNA for gain or loss-of-signal activity can be used to understand the reporter gene at the transcription factor-level as they relate to the gene HIF1A. Furthermore, this assay endpoint can be referred to as a primary readout, because this assay has produced multiple assay endpoints where this one serves a reporter gene function. To generalize the intended target to other relatable targets, this assay endpoint is annotated to the dna binding intended target family, where the subfamily is basic helix-loop-helix protein.
Human liver HepG2 cells are transiently transfected with multiple reporter transcription units (MRTUs) in 6-well plates using FuGene 6 reagent (Roche; 3 ml FuGene/1 mg DNA). The MRTU constructs are regulated by a cis-regulating element (promoter). […] A major difference between the CIS and TRANS system is that in CIS activities of endogenous TFs are measured, whereas the TRANS assay evaluates changes in activities of exogenous, chimeric NR-Gal4 proteins. […] At the end of 24 hour incubation, total RNA was isolated using TriZol reagent (Invitrogen). The isolated RNA is then reverse-transcribed using oligo(dT) primer and Mo-MLV reverse transcriptase (Invitrogen) with DNAse I (Ambion) treatment for 30 min. The one-tenth of the produced cDNA was amplified by PCR using Taq DNA polymerase (Invitrogen) and two reporter sequence-specific primers. The PCR products were fluorescently labeled by primer extension with 6-arboxyfluorescein (6-FAM) 5'-labeled reporter sequence-specific primer (2 min at 95 C, 20 s at 68 C and 10 min at 72 C) and these products were digested with 5U of HpaI (New England Biolabs) for 2h at 37 C. The fragments were purified using Qiaquick PCR columns (Qiagen), analyzed on an ABI 3130xL genetic analyzer (Applied Biosystems) with peak positions identified by using a set of X-rhodamine (ROX)-labeled MapMarker1000 molecular weight standards (BioVentures). The raw capillary electrophoresis data was processed using Attagraph software (Attagene).
Take `CC=C1CC2C=CC1C2` (stereo not given): the compound was classed as inactive.

`COC(=O)c1ccc2cc(C(=O)OC)ccc2c1`: the compound was called inactive.

As to `O=C(O)c1cc(Cl)cc([N+](=O)[O-])c1Cl`, the result was inactive.

Regarding `Nc1ccc2cc3ccccc3cc2c1`, the outcome was inactive.

As for `Nc1ccc(N)c(Cl)c1`, the call was inactive.

Consider `CC(=O)OCCC1CCCCC1`, for which the compound was called inactive.

In general, AC50 refers to the concentration at which the activity in the assay is half-maximal. Take `O=C(Nc1cccc(C(F)(F)F)c1)c1cc(Br)cc(Br)c1O`: the AC50 is 19.9 µM (active).

Turning to `Cc1cc(C)c(C)c(O)c1`, the call was inactive.

`CC1=CC[C@H]2C[C@@H]1C2(C)C`: the call was inactive.

Turning to `O=CN1CCCCC1`, the outcome was inactive.

For `CC(C)=CCC/C(C)=C\C#N`, the compound was called inactive.

As for `CC(C)(c1cc(Br)c(OCCO)c(Br)c1)c1cc(Br)c(OCCO)c(Br)c1`, the concentration at half-maximal activity (AC50) was 6.89 µM (active).

`CO[Si](CCC1CCC2OC2C1)(OC)OC` (stereo not given): the call was inactive.

For `CCCCCCCCCCCCCCCC[n+]1ccccc1`, the result was inactive.

Turning to `CCCCCCC(O)CO` (stereo not given), the result was inactive.

Consider `c1cc(C(c2ccc(OCC3CO3)cc2)C(c2ccc(OCC3CO3)cc2)c2ccc(OCC3CO3)cc2)ccc1OCC1CO1` (stereo not given), for which the compound was classed as inactive.

Consider `C=C[Si](C)(C)O[Si](C)(C)C=C`, for which the compound was classed as inactive.

As to `O=S(=O)(Oc1ccc(Cl)cc1Cl)c1ccccc1`, the compound was called inactive.

For `CN(C)c1ccc(C(=N)c2ccc(N(C)C)cc2)cc1`, the AC50 is 0.816 µM (active).

`C=CC(C)(CCC=C(C)C)OC(=O)CC(C)C` (stereo not given): the outcome was inactive.

As for `CCC(CO)CO`, the compound was classed as inactive.

For `CCCCCCCCCCc1ccccc1`, the compound was called inactive.

`CC(C)(C)c1ccc(N)cc1`: the compound was classed as inactive.

On to `COC(=O)/C=C\C(=O)O`, for which the compound was classed as inactive.

Take `CCOC(=O)[C@H](C)O`: the compound was classed as inactive.

For the compound `CCCOCCOCCOCCO`, the compound was classed as inactive.

As to `COCc1c(C(C)C)nc(C(C)C)c(/C=C/[C@@H](O)C[C@@H](O)CC(=O)O)c1-c1ccc(F)cc1`, the result was inactive.

Consider `Cc1ccc(C2OC[C@@H]3OC(c4ccc(C)cc4)O[C@H]([C@H](O)CO)[C@@H]3O2)cc1` (stereo not given in full), for which the result was inactive.

For `CCN(CCC#N)c1ccc(N=Nc2c(Cl)cc([N+](=O)[O-])cc2Cl)cc1`, the AC50 was 43.3 µM (active).

With `O=C1CCCCCCCCCCCCCCCO1`, the concentration at half-maximal activity (AC50) is 122 µM (active).

With `C=COCCCC`, the compound was classed as inactive.

For `O=S(=O)(O)c1ccc2cc(O)c(S(=O)(=O)O)cc2c1`, the AC50 was 171 µM (active).

As to `CCCCCCCCCCCCCOP(=O)(O)O`, the compound was classed as inactive.

`C=C(C)C(=O)OCCO`: the result was inactive.

Regarding `COc1cc(C)ccc1C(C)C`, the outcome was inactive.

Turning to `C=CC(=O)NC(C)(C)CS(=O)(=O)O`, the call was inactive.

`O=C1CCC(=O)N1Cl`: the outcome was inactive.

Take `Cc1c(C)c([N+](=O)[O-])c(C(C)(C)C)c([N+](=O)[O-])c1C`: the compound was classed as inactive.

For the compound `NC(=O)N=NC(N)=O`, the call was inactive.

For `C=C1C2CCC(C2)C1(C)C` (stereo not given), the compound was called inactive.
